Measurements published in PubChem BioAssay (NCI).
Compounds without any hit were thinned out: in the full panel of roughly 79,000, 15% have a hit. Activity calls are given as the source filed them. Cut-off read from the data, not from the text of the source: active = growth inhibition above about 70%; inactive = the rest.

Assays:
[1] = NCI Yeast Anticancer Drug Screen. Data for the rad50 strain (AID 155);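 note: 0% = growth of vehicle-only cultures of the same strain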; conditions: S. cerevisiae rad50 strain growth inhibition; at 50.0 µM; hits give high values
Method in brief: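 Genetically altered yeast (DNA repair pathway); compound treatment; growth inhibition vs vehicle ctrl.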

[2] = NCI Yeast Anticancer Drug Screen. Data for the mec2-1 strain (AID 157); conditions: S. cerevisiae mec2-1 strain, at 50.0 µM, hits give high values
Method in brief: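 Vehicle-treated cultures served as reference for growth inhibition of compound-exposed mec2-1 yeast.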

[3] = NCI Yeast Anticancer Drug Screen. Data for the sgs1 mgt1 strain (AID 161);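 note: 0% = growth of cultures given vehicle only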; conditions: S. cerevisiae sgs1 mgt1 strain, at 50.0 µM, hits give high values
Method in brief: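 Test agents were incubated with a DNA-repair-mutant yeast strain. Growth was then read and compared against vehicle-treated controls.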

[4] = NCI Yeast Anticancer Drug Screen. Data for the cln2 rad14 strain (AID 165);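 note: 0% = growth equal to vehicle treated cultures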; conditions: S. cerevisiae cln2 rad14 strain, at 50.0 µM, hits give high values
Method in brief: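 Each compound was tested on cln2 rad14 yeast. Inhibition of growth was calculated against vehicle-exposed controls.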

[5] = NCI Yeast Anticancer Drug Screen. Data for the bub3 strain (AID 167); conditions: S. cerevisiae bub3 mutant strain, at 50.0 µM, hits give high values
Method in brief: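 Yeast carrying a defined mutation is treated with each compound, and growth is compared with that of vehicle-exposed cells to give inhibition.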

[6] = NCI Yeast Anticancer Drug Screen. Data for the mlh1 rad18 strain (AID 175); conditions: S. cerevisiae mlh1 rad18 strain growth inhibition; at 50.0 µM; hits give high values
Method in brief: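 Vehicle-treated cultures served as the reference for growth inhibition in a yeast strain carrying DNA damage repair alterations exposed to each compound.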

Measured: growth inhibition

CCCCC(C(=O)NN)P(=O)(OCC)OCC (stereo not drawn)
inactive: [1] -0.9% | [2] -5.2% | [3] 15.8% | [4] -14.7% | [5] -1.95% | [6] 0.95%

CCOP(=O)(OCC)O/N=C(/C#N)c1ccccc1
inactive: [1] 11.3% | [2] -6.4% | [3] 18.4% | [4] -0.35% | [5] -7.45% | [6] -1%

c1ccc(N=Nc2ccccc2)cc1
inactive: [1] -1.25% | [2] -7.5% | [3] -4.2% | [4] -9.55% | [5] -5.15% | [6] 24.6%

Nc1nc(N)c(N)c(N)n1
inactive: [1] 3.05% | [2] 1.8% | [3] 14.6% | [4] -3.05% | [5] -3.05% | [6] 34.2%

NCCn1ccc2ccccc21
inactive: [1] 8.2% | [2] -21.2% | [3] 5.35% | [4] 7.35% | [5] -0.4% | [6] 18.2%

Cc1cc(CCl)cc(=O)[nH]1
inactive: [1] -9.75% | [2] -0.7% | [3] -7.55% | [4] -8.9% | [5] -20.6% | [6] 12.2%

CCC(=O)NCC1CCCN2CCCCC12 (stereo not drawn)
inactive: [1] -4.55% | [2] -8.35% | [3] -18.5% | [4] 2.65% | [5] 6.95% | [6] -22%

[C-]#[O+].[C-]#[O+].[C-]#[O+].[C-]#[O+].[Fe].[N-]=C(C(F)(F)F)C(F)(F)F
inactive: [1] -16.4% | [2] -19.8% | [3] -11.7% | [4] -0.25% | [5] -11.2% | [6] -25.4%

CN(C)c1ccc(C(c2c(O)c3ccc(O)cc3oc2=O)c2c(O)c3ccc(O)cc3oc2=O)cc1
inactive: [1] 8.4% | [2] 7.75% | [3] 22.2% | [4] 32.7% | [5] 3.9% | [6] 11.4%

O=NN1CCCCCCC1C(=O)O (stereo not drawn)
inactive: [1] 1.3% | [2] 6.55% | [3] -14.7% | [4] -22.8% | [5] 9.15% | [6] 19.5%

O=C(O)CP(=S)(S)c1ccccc1 (stereo not drawn)
inactive: [1] -28.5% | [2] -32.9% | [3] -26.4% | [4] 2.4% | [5] -27.8% | [6] -39.5%

O=C(O)CC(=O)O.[NH-]C1CCCCC1[NH-].[Pt+2] (stereo not drawn)
inactive: [1] 23.7% | [2] 4.35% | [3] 21.4% | [4] 30.4% | [5] 21.4% | [6] 13.8%

Cc1cc[n+](C)c(Cc2ccccc2)c1C
inactive: [1] -26.7% | [2] -11.1% | [3] -8.9% | [4] -26.1% | [5] -22% | [6] -28.9%

OC1CN=C2c3ccccc3C(O)(c3ccc(Cl)cc3)N2C1 (stereo not drawn)
inactive: [1] 23.8% | [2] 22.1% | [3] 37.2% | [4] -1.9% | [5] 22.7% | [6] 37.5%

C[CH2][Sn](/[CH]=C\CO)([CH2]C)[CH2]C
inactive: [1] 63% | [4] 43.8%
active: [2] 77.8% | [3] 85.2% | [5] 93.6% | [6] 94.6%

CC(C)NCc1ccccc1
inactive: [1] -4.25% | [2] -12.3% | [3] 19.5% | [4] 9.8% | [5] 7.35% | [6] -6.05%

NC(=O)C[CH2][Sn]([Cl])([Cl])[CH2]CC(N)=O
inactive: [1] -5.65% | [2] -5.5% | [3] 3.55% | [4] 5.3% | [5] 7.9% | [6] -7%

COc1cc2c3c(c1OC)Oc1ccc(cc1)CC1c4c(cc(OC)c(OC)c4Oc4ccc(cc4)CC3N(C)CC2)CCN1C (stereo not drawn)
inactive: [1] 2.75% | [2] 11.9% | [3] -11.3% | [4] -8% | [5] -13.6% | [6] -3.65%

CC(C(=O)c1ccccc1)N(C)C (stereo not drawn)
inactive: [1] 2.15% | [2] -6.85% | [3] -4.2% | [4] -50.4% | [5] -19.7% | [6] 5.5%

COC[C@H]1OC(=O)c2coc3c2[C@@]1(C)C1=C(C3=O)[C@@H]2CCC(=O)[C@@]2(C)C[C@H]1OC(C)=O
active: [1] 92.3% | [2] 93.3% | [3] 89.4% | [4] 89.1% | [5] 86.1% | [6] 88.8%

CCCCCCNP(=O)(OCC)OCC
inactive: [1] -6% | [2] -36.9% | [3] 5.3% | [4] 6.8% | [5] -41.8% | [6] 12.3%

OC1(C#[C][Hg][C]#CC2(O)CCCCC2)CCCCC1
active: [1] 95.2% | [2] 89.5% | [3] 90.7% | [4] 97.3% | [5] 97.4% | [6] 95.4%

O=C1C(F)=C(F)C(=O)C(F)=C1F
inactive: [1] 16.2% | [2] -4.75% | [3] 8.35% | [4] -2.85% | [5] 21.5% | [6] -1.7%

Cc1cc(S(=O)(=O)F)ccc1NC(=O)/C=C/c1ccc([N+](=O)[O-])cc1
inactive: [1] 8.95% | [2] 4% | [3] 0.75% | [4] 0.55% | [5] 21.4% | [6] -8.15%

Oc1ccccc1I
inactive: [1] 11.9% | [2] 4.85% | [3] -57% | [4] -8.7% | [5] -42.9% | [6] -14.2%

CCC[CH2][Sn]1([CH2]CCC)[O]CC2(CCCCC2)C[O]1
active: [1] 99.6% | [2] 99.8% | [3] 99.2% | [4] 99.5% | [5] 99.7% | [6] 99.6%

COC(=S)NP(=O)(NC(=S)OC)NC(=S)OC
inactive: [1] 11.7% | [2] -3.4% | [3] 9.65% | [4] -35% | [5] -1.95% | [6] 8.25%

CC[N+](CC)(CC)CC.[C-]#[O+].[C-]#[O+].[C-]#[O+].[Cr+4].[c-]1[c-][c-][cH-][c-]1
inactive: [1] 11.3% | [2] 12.4% | [3] 8.75% | [4] -10.8% | [5] 6.65% | [6] -5.8%

N.N.N.N.N.O=[N+]([O-])[O-].[Co+3].[O-][Cl+3]([O-])([O-])[O-]
inactive: [1] -13.7% | [2] 4.6% | [3] -10.5% | [4] -3.15% | [5] -4.45% | [6] -7.75%

COc1ccc(C(O)(C(=O)O)c2ccc(OC)c(OC)c2)cc1OC
inactive: [1] 5.6% | [2] -1.25% | [3] -1.7% | [4] -13.9% | [5] 8% | [6] 0.2%

Cc1ccc(NC(=O)CCc2ccc(N3C(N)=NC(N)=NC3(C)C)cc2Cl)cc1S(=O)(=O)F
inactive: [1] 54.6% | [3] 64.2% | [4] -5.25% | [5] -25.9% | [6] 15%
active: [2] 72.3%

C=CC1CN2CCC1CC2C(O)c1ccnc2ccccc12 (stereo not drawn) (tested in a mixture with another compound)
inactive: [1] -3.9% | [2] -17.1% | [3] -5.4% | [4] -4.05% | [5] -1.4% | [6] 1.75%

O=[N+]([O-])c1cccc(C(Cl)Cl)c1
inactive: [1] 30.5% | [2] -4.7% | [3] 22.4% | [4] 22.1% | [5] 12.1% | [6] -2.25%

COc1cc2c(cc1OC)C13CCN4CC5CCOC6CC(=O)N2C1C6C5CC43 (stereo not drawn)
inactive: [1] 8.6% | [2] 6.35% | [3] 21.6% | [4] 10.2% | [5] -7.5% | [6] -72.3%

N#CC(C#N)=Cc1ccc(F)cc1
inactive: [1] -6.85% | [2] 5% | [3] -18.7% | [4] -15.7% | [5] 16.1% | [6] -15.5%

COC1OCC(N=[N+]=[N-])C(OC)C1O (stereo not drawn)
inactive: [1] 18.8% | [2] -12.4% | [3] -3.1% | [4] -19.2% | [5] 5.65% | [6] -1.8%

C=C[Se](=C(C#N)C#N)c1ccccc1 (stereo not drawn)
inactive: [1] -3.35% | [2] 28% | [3] 5.75% | [4] 4.35% | [5] -16.4% | [6] 0.7%

CCCCS(=O)(=O)C(c1ccccc1)c1ccccc1
active: [2] 97.4% | [3] 96% | [5] 96.5% | [6] 96.4%
inactive: [1] 69.2% | [4] 56.5%
